About 83,000 compounds went through this panel and 20% of them were active in at least one assay; those are over-represented in the sample as a whole.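 Cells were grown in 96-well plates and exposed to the test compound at a single concentration for 48 hours; results are reported as percent growth, with values below 10 considered active.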 Unmarked numbers belong to inactive results. Calls of active or inactive are those of the source.

What all share (assay): NCI-60 one-dose screen, 48 h (100 = growth as untreated, 0 = no growth, -100 = all killed)
One assay deals with SK-MEL-2 melanoma. The settings on record: 10 µM unless noted.
Another assay concerns EKVX NSCLC. To be noted: 10 µM unless noted.
The subject of a further assay is SN12C renal. The settings on record: 10 µM unless noted.
In the next assay the test system is UO-31 renal. To be noted: 10 µM unless noted.
In a further assay the test system is TK-10 renal. To be noted: 10 µM unless noted.
A further assay concerns ACHN renal. The settings on record: 10 µM unless noted.
The next assay relates to CAKI-1 renal. The settings on record: 10 µM unless noted.
Another assay concerns CCRF-CEM leukemia. To be noted: 10 µM unless noted.
The test system of the next assay is MOLT-4 leukemia. The settings on record: 10 µM unless noted.
A further assay concerns SR leukemia. The settings on record: 10 µM unless noted.
Another assay concerns RPMI-8226 leukemia. To be noted: 10 µM.
The subject of another assay is OVCAR-8 ovarian. The settings on record: 10 µM unless noted.
The test system of a further assay is OVCAR-5 ovarian. To be noted: 10 µM unless noted.
The test system of the next assay is IGROV1 ovarian. To be noted: 10 µM unless noted.
The subject of a further assay is OVCAR-3 ovarian. The settings on record: 10 µM unless noted.
Another assay concerns HS 578T breast. The settings on record: 10 µM unless noted.
The next assay relates to NCI/ADR-RES ovarian. To be noted: 10 µM unless noted.
In a further assay the test system is OVCAR-4 ovarian. To be noted: 10 µM unless noted.
The next assay relates to SK-OV-3 ovarian. The settings on record: 10 µM.

Take `O=C1c2c(c3c4cc(Br)ccc4[nH]c3c3ccc4ccccc4c23)C(=O)N1O`: the growth in the assay with SK-MEL-2 melanoma is 106%; in the assay on EKVX NSCLC, 87.3%; with SN12C renal, 92.2%; in the assay with UO-31 renal it was 101%; in the assay on TK-10 renal it was 117%; with ACHN renal, 73.3%. For the same compound, the growth in the assay with CAKI-1 renal is 69.6%; in the assay with CCRF-CEM leukemia, 54.1%; in the assay on MOLT-4 leukemia, 68.5%; in the assay on SR leukemia, 33.9%; in the assay with RPMI-8226 leukemia, 58.9%; with OVCAR-8 ovarian it was 84.1%. Further, the growth in the assay on OVCAR-5 ovarian was 111%; in the assay on IGROV1 ovarian it was 70.2%; in the assay on OVCAR-3 ovarian, 107%; in the assay on HS 578T breast it was 117%; in the assay with NCI/ADR-RES ovarian, 98.1%.

Turning to `CN1CCN(c2ccc3nc(-c4ccc5nc(-c6ccc(C(F)(F)F)cc6)[nH]c5c4)[nH]c3c2)CC1`, the growth with SK-MEL-2 melanoma is 103%; in the assay with EKVX NSCLC it was 81.6%; with SN12C renal, 80.3%; in the assay with UO-31 renal, 105%; in the assay on TK-10 renal, 101%; with ACHN renal it was 55.6%. Besides, the growth was 43% with CAKI-1 renal; 21.2% in the assay on CCRF-CEM leukemia; 47.2% in the assay with MOLT-4 leukemia; -18.5% (active) with SR leukemia; -9.04% (active) in the assay with RPMI-8226 leukemia; 65.5% in the assay with OVCAR-8 ovarian. Further, the growth in the assay on OVCAR-5 ovarian was 110%; with IGROV1 ovarian, 71.2%; with OVCAR-3 ovarian, -17.3% (active); in the assay with HS 578T breast it was 26.4%; in the assay with NCI/ADR-RES ovarian, 102%.

With `COc1ccc(/C=N\N2CCOCC2)cc1OC1CCCC1`, the growth is 106% with SK-MEL-2 melanoma; 89.4% in the assay with EKVX NSCLC; 101% in the assay with SN12C renal; 82% in the assay on UO-31 renal; 101% in the assay on TK-10 renal; 104% in the assay on ACHN renal. The growth was 94.1% with CAKI-1 renal; 106% in the assay with CCRF-CEM leukemia; 122% in the assay on MOLT-4 leukemia; 101% with SR leukemia; 103% in the assay with RPMI-8226 leukemia; 104% in the assay on OVCAR-8 ovarian. Besides, the growth with OVCAR-5 ovarian is 103%; in the assay on OVCAR-4 ovarian, 97.6%; in the assay on IGROV1 ovarian it was 107%; with OVCAR-3 ovarian, 114%; in the assay with HS 578T breast it was 90.7%; in the assay on NCI/ADR-RES ovarian it was 106%.

In the case of `O=c1c2cc(F)ccc2oc2c(NCCNCCO)nc3ccccc3c12`, the growth with SK-MEL-2 melanoma was 84.7%; in the assay with EKVX NSCLC, 50.9%; in the assay with SN12C renal it was 37.7%; in the assay with UO-31 renal, 37.1%; in the assay with TK-10 renal it was 71.3%; in the assay with ACHN renal, 19.1%. In addition, the growth with CAKI-1 renal was 30.2%; in the assay on CCRF-CEM leukemia it was 30.9%; with MOLT-4 leukemia, -0.96% (active); in the assay on RPMI-8226 leukemia it was 32.1%; in the assay on OVCAR-8 ovarian, 34.1%; in the assay on OVCAR-5 ovarian it was 60.6%. Also, the growth is 37.3% in the assay with OVCAR-4 ovarian; 37% with IGROV1 ovarian; 55% with OVCAR-3 ovarian; 67.1% with HS 578T breast; 48.9% in the assay with NCI/ADR-RES ovarian.

`COc1cc(CNCCN2C(=O)c3ccc4c5c(ccc(c35)C2=O)C(=O)N(CCNCc2cc(OC)c(OC)c(OC)c2)C4=O)cc(OC)c1OC`: the growth with SK-MEL-2 melanoma is -82.3% (active); in the assay on EKVX NSCLC, -42% (active); in the assay with SN12C renal, -87.7% (active); with UO-31 renal, -70.2% (active); with TK-10 renal, -87.1% (active); in the assay on ACHN renal, -92.2% (active). Besides, the growth in the assay on CAKI-1 renal is -70% (active); with CCRF-CEM leukemia, -20.7% (active); in the assay with MOLT-4 leukemia, -4.82% (active); in the assay on SR leukemia, 0.859% (active); with RPMI-8226 leukemia it was -25.5% (active); in the assay with OVCAR-8 ovarian, -47.3% (active). In addition, the growth was -78.7% (active) in the assay with OVCAR-5 ovarian; -70.9% (active) with OVCAR-4 ovarian; -96.9% (active) in the assay on SK-OV-3 ovarian; -53.5% (active) in the assay with IGROV1 ovarian; -99.1% (active) with OVCAR-3 ovarian; -60.7% (active) in the assay on HS 578T breast. Further, the growth in the assay on NCI/ADR-RES ovarian is -20.2% (active).

Consider `COC(=O)c1c2c(c(C)[n+]([O-])c1C)C(=O)C=C(NCc1ccc(F)c(Cl)c1)C2=O`, for which the growth in the assay with SK-MEL-2 melanoma is -42.8% (active); in the assay with EKVX NSCLC, -63.3% (active); in the assay with SN12C renal, -85.7% (active); with UO-31 renal, -49.5% (active); in the assay on TK-10 renal it was 21.2%; in the assay on ACHN renal, -38.4% (active). For the same compound, the growth with CAKI-1 renal was -16.1% (active); with CCRF-CEM leukemia, -2.7% (active); in the assay with MOLT-4 leukemia, -35.6% (active); with SR leukemia it was -1.19% (active); in the assay with RPMI-8226 leukemia, -32.7% (active); in the assay on OVCAR-8 ovarian, -21.2% (active). In addition, the growth with OVCAR-5 ovarian is -91.8% (active); with IGROV1 ovarian, -55.2% (active); in the assay with OVCAR-3 ovarian, -41.4% (active); with HS 578T breast, -24.2% (active); in the assay with NCI/ADR-RES ovarian it was -18.6% (active).

Consider `COc1cc(OCc2cccc(-c3ccc(C(O)c4nccs4)cc3)c2C)cc(OC)c1C=O` (stereo not drawn), for which the growth was 60.4% in the assay with SK-MEL-2 melanoma; 43% in the assay with EKVX NSCLC; 61.8% in the assay on SN12C renal; 22.9% with UO-31 renal; 27.7% in the assay with TK-10 renal; 25.2% in the assay on ACHN renal. For the same compound, the growth was 2.55% (active) in the assay on CAKI-1 renal; 37.2% with CCRF-CEM leukemia; 21.2% with MOLT-4 leukemia; 53.1% in the assay with SR leukemia; 22.1% in the assay on RPMI-8226 leukemia; 59.8% with OVCAR-8 ovarian. In addition, the growth in the assay on OVCAR-4 ovarian is 15.9%; with IGROV1 ovarian it was 21%; in the assay on OVCAR-3 ovarian, 48.1%; in the assay on HS 578T breast, 67.1%; in the assay on NCI/ADR-RES ovarian, 58.1%.

With `O=C1CCC(N2C(=O)c3cccc(NCCOCCOCCNC(=O)c4cc5c(o4)C(=O)c4ccccc4C5=O)c3C2=O)C(=O)N1` (stereo not drawn), the growth in the assay on SK-MEL-2 melanoma was -27.8% (active); in the assay on EKVX NSCLC it was 55.9%; in the assay on SN12C renal, -90.6% (active); with UO-31 renal, 51%; in the assay on TK-10 renal, 36.1%; in the assay with ACHN renal, 41.9%. Moreover, the growth in the assay with CAKI-1 renal is 22%; in the assay with CCRF-CEM leukemia it was 14.5%; in the assay on MOLT-4 leukemia it was 6.06% (active); in the assay with SR leukemia, 9.2% (active); in the assay on OVCAR-8 ovarian, 3.28% (active); in the assay with OVCAR-5 ovarian, -90.8% (active). Moreover, the growth is -93.5% (active) in the assay on OVCAR-4 ovarian; -16.1% (active) in the assay on IGROV1 ovarian; -40.6% (active) in the assay on OVCAR-3 ovarian; -29.7% (active) in the assay on HS 578T breast; 93.7% in the assay on NCI/ADR-RES ovarian.

Take `O=C1C=CC(=O)N1CCCCCCCCCCN1C(=O)C=CC1=O`: the growth in the assay on SK-MEL-2 melanoma is 96%; in the assay with EKVX NSCLC it was 97.8%; with SN12C renal, 94.8%; in the assay on UO-31 renal, 48.2%; with TK-10 renal, 106%; in the assay with ACHN renal, 80.3%. The growth is 15.2% in the assay on CAKI-1 renal; 16.5% with CCRF-CEM leukemia; 18.3% in the assay on MOLT-4 leukemia; 29.1% with SR leukemia; 52.9% in the assay on RPMI-8226 leukemia; 78.2% in the assay with OVCAR-8 ovarian. The growth was 103% in the assay on OVCAR-5 ovarian; 102% in the assay with OVCAR-4 ovarian; 126% in the assay on SK-OV-3 ovarian; 69.5% with IGROV1 ovarian; 38.2% in the assay with OVCAR-3 ovarian; 67.4% with HS 578T breast. In the assay on NCI/ADR-RES ovarian, the growth was 73.1%.

These data come from PubChem BioAssay (NCI).
